Assay results as given in PubChem BioAssay AID1851 (National Center for Advancing Translational Sciences (NCATS), 2009).
“And” between values parts separate entries of the source, which are not always exact repeats. Equal values may be shown once. In all, about 16,000 compounds went through this assay and about 2,600 (16%) were called active. About 20% were inconclusive and are not listed. Not all results are given here. Unmarked numbers belong to inactive results. Calls follow the shape of the dose curve; as a rule, active = well fitted curve in the direction sought with a large enough effect; inconclusive = small, poorly fitted or top-dose-only effect, or effect the other way; inactive = no such curve, though single readings can be large or run the other way.

biological target: Cytochrome P450 2D6 (Homo sapiens) (UniProt P10635); assay: Cytochrome panel assay with activity outcomes; conditions: recombinant CYP, pro-luciferin dealkylation, luminescence, p450-cyp2d6; series mostly up to 57.1 µM; activity, negative = inhibition: at the top concentration
% is scaled to controls: 0 for no effect and ±100 for the full control effect.

Chain of Cytochrome P450 2D6 (Homo sapiens) (P10635 whole entry, looked up): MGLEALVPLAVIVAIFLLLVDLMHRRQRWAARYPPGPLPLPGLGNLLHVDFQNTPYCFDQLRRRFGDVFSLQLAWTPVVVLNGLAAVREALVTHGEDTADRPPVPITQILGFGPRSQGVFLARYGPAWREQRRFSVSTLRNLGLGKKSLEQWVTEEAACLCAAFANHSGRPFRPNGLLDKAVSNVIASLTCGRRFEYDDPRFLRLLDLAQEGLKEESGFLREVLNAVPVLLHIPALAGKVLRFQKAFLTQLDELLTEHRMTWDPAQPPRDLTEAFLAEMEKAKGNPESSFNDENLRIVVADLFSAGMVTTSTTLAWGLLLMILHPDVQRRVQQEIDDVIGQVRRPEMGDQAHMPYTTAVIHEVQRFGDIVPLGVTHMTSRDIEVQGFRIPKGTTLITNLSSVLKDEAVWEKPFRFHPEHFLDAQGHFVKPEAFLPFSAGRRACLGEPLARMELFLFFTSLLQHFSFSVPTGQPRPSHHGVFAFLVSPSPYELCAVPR

Compound	activity, negative = inhibition	AC50
CN(C)S(=O)(=O)Oc1cccc(C(=O)Nc2ccccc2Cl)c1	-10.3%	
CN(C(=O)C(Cl)Cl)c1ccc(OC(=O)c2ccco2)cc1	-8.43% [at 25.6 µM]	
CC(=O)N1CCC2(CCN(Cc3nccs3)CC2)CC1	-17.9%	
CC1CCCN(C/C=C/c2ccccc2[N+](=O)[O-])C1 (centres undefined)		1 µM (active)
O=C(c1cc(C(F)(F)F)cc(C(F)(F)F)c1)N1CCC2(CC1)CCN(c1ncccn1)CC2	-13.1%	
CN1CCN(c2ncnc3ccc(-c4cccc(NS(C)(=O)=O)c4)cc23)CC1	3.66%	
COC(=O)c1nn(-c2ccc(OC)cc2)c(=O)cc1Oc1cccc(Cl)c1	-27.2%	
CC(C)C(NS(=O)(=O)c1cccs1)C(=O)NCCN1CCN(c2ccccc2)CC1 (centres undefined)		14.1 µM (active)
CCCSc1nc(C)cc(C)c1C(N)=O	0.375%	
C/C(=C\C1CCCCC1)C(NC(=O)c1ccc(C(F)(F)F)cc1)c1ccc(-c2ccccc2)cc1 (centres undefined)	7.77%	
O=C(Cc1ccccc1)N/N=C/c1ccccc1OCc1ccc(Cl)cc1	-27.7%	
COc1ccc(CCNC(=O)COc2ccc(S(=O)(=O)NC3CCCCC3)cc2Cl)cc1		15.8 µM (active)
COc1c(Cl)cc(Cl)cc1CNCCNCCO		15.8 µM (active)
COc1ccc(N(C)S(=O)(=O)c2ccc3c(c2)CCC(=O)N3)cc1	-12.3%	
Cc1cccc(C(=O)NC2CCN(C(=O)N3CCOCC3)CC2)c1	2.68%	
O=[N+]([O-])c1ccc(Nc2nc(N/N=C\c3ccc4c(c3)OCO4)nc(N3CCCCC3)n2)cc1	8.9%	
O=C(Cn1cnc([N+](=O)[O-])c1)NCc1ccc(F)cc1	-12.5%	
COc1ccc(S(N)(=O)=O)cc1C(=O)NCCCN1CCN(c2ccc(C)cc2)CC1	5.97%	
COc1cc(OC)nc(NC(C)=O)n1	2.26%	
COc1cccc(Cn2c(=O)cnc3cnc(OC)nc32)c1	-20.5%	
CNc1ncnc2c1ncn2[C@@H]1O[C@@H](CO)[C@H](O)[C@@H]1O	4.16%	
CC(C)NC(=O)N1CCC2(CC1)CCN(C(=O)c1cccc(F)c1)CC2	4.28%	
C[C@H]1C[C@@H]2[C@H]3CCC4=CC(=O)C=C[C@@]4(C)[C@@]3(Cl)[C@@H](O)C[C@]2(C)[C@]1(OC(=O)c1ccco1)C(=O)CCl		3.98 µM (active)

Compound	activity, negative = inhibition	AC50
COc1ccc(Oc2ncc3ncc(=O)n(C4CC4)c3n2)cc1	-5.49%	
COc1ccc(-n2c(-c3ccccc3)nc(=S)c3c2CCCC3)cc1	-26.4%	
CCOC(=O)c1cnc2ccc(C)cc2c1Sc1ccccc1C(=O)OC	-21.2%	
COc1ccccc1N1CCN(CCCCNC(=O)c2ccc(-c3ccc(C(C)=O)cc3)cc2)CC1	-10.8%	
CC(=O)NC1=NC(=O)C(C)S1 (centres undefined)	3.28%	
O=C(O)Cn1ccnc1[N+](=O)[O-]	0.12% [at 11.4 µM]	
O=C(c1cccc(F)c1)N1CCC2(CCN(Cc3nccs3)CC2)CC1	-11%	
O=C(CSC1=NCCN1)Nc1ccccc1		1.58 µM (active)
Cc1nc2cnc(Nc3ccccc3)nc2n(Cc2cccs2)c1=O	2.37%	
O=S(=O)(c1ccccc1S(=O)(=O)N1CCCCC1)N1CCCCC1	-8.09%	
O=C(c1cc(O)c(O)c([N+](=O)[O-])c1)c1ccccc1F	0.213%	
Cc1ccc(C)n1CCN1CCN(CC(=O)Nc2cc(C(F)(F)F)ccc2Cl)CC1		11.2 µM (active)
COc1ccccc1-c1ccc2ncnc(NCc3cccnc3)c2c1		7.94 µM (active)
O=C(N/N=C/c1cccc(C(F)(F)F)c1)C1CCN(c2ncc(C(F)(F)F)cc2Cl)CC1	25.5%	
Cc1ccc(C2C3=C(CCCC3=O)Nc3nc(SCC(=O)NCc4ccco4)[nH]c(=O)c32)cc1 (centres undefined)	-12.2%	
COc1ccc(CNc2ncncc2-c2ccccc2CN(C)C)c(OC)c1		2.51 µM (active)
CCOCCCn1cnc2c(c1=O)c1nc3ccccc3nc1n2-c1ccccc1	-6.76%	
CNc1nc(-c2cccc(NS(C)(=O)=O)c2)nc2ccccc12	-8.43%	
COc1ccc(-c2nc3cnc(N4CCN(C)CC4)nc3n(Cc3ccc(F)cc3)c2=O)cc1	-1.05%	
Cc1cc2nc3[nH]c4c(Cl)cc(Cl)cc4c3nc2cc1C	4.24% [at 11.4 µM]	
CCOc1cc2[nH]c(=S)n(CCCC(=O)NCc3ccco3)c(=O)c2cc1OCC	18.8%	
CCN1CCN(C(c2ccccn2)c2c(NC(=O)c3ccccc3)sc(C)c2C)CC1 (centres undefined)		14.1 µM (active)
COc1cc(C2C(C#N)=C(N)N(Nc3ccccc3)C3=C2C(=O)CC(C)(C)C3)ccc1OCc1cccc(F)c1 (centres undefined)	-10.8%	

Compound	activity, negative = inhibition	AC50
O=C(O)C[C@H](Cc1ccc2c(c1)OCO2)C(=O)O	-3.42% [at 11.4 µM]	
O=S(=O)(NCc1cn2ccsc2n1)c1ccc(Oc2ccccc2)cc1	-5.31%	
CCC(C)OC(=O)C1=C(C)NC(=O)CC1c1ccccc1OC (centres undefined)	-6.88%	
c1cncc(-c2nc(NCCN3CCOCC3)c3ccccc3n2)c1		10 µM (active)
CCOC(=O)N/N=C/c1ccc(C)o1	1.51%	
CC(C)CN1CC[C@@]2(CCCN(C(=O)c3csnn3)C2)C1		0.501 µM (active)
O=C(O)/C=C\C(=O)Nc1ccccn1	7.8% [at 11.4 µM]	
O=C(CCCCCN1C(=O)c2ccccc2C1=O)NCc1ccccn1	-2.31%	
COC(=O)COc1cccc(NC(=O)c2ccc(C)cc2)c1	-15.9%	
CC(C)N(Cc1ccccc1)S(=O)(=O)c1n[nH]c(C(C)(C)C)n1	14.9% [at 11.4 µM]	
CC(C)C(NC(=O)C12CC3CC(CC(C3)C1)C2)C(=O)NC1=NCCS1 (centres undefined)	-10.7%	
O=C(COC(=O)c1cccc(S(=O)(=O)N2CCN(c3ccccc3)CC2)c1)NCc1ccco1	-24.8%	
Cc1ccc(C(=O)N/N=C/c2sc(=O)n(Cc3cccc(C(=O)O)c3)c2Cl)cc1	12.6%	
COc1ccc(CNCCC(c2ccc(OC(C)C)cc2)C(C)C)cc1OC (centres undefined)		0.251 µM (active)
Cc1csc(NC(=O)CNS(=O)(=O)c2cccs2)n1	1.06%	
COCC1C2CC[C@H]3C(OCc4ccc(F)cc4C(F)(F)F)OC[C@]4(C)[C@H]3C2=C(CN4C(=O)OC(C)(C)C)[C@H](C)C1COC (some centres undefined)	-9.86%	
CC(C)(C)NC[C@H](O)COc1cccc2c1CCC(=O)N2	1.3% [at 25.6 µM]	
CC[C@](N)(C(=O)O)C(C)C	10.5% [at 11.4 µM]	
Cc1ccc(C(=O)COC(=O)CNC(=O)Cc2ccccc2)cc1[N+](=O)[O-]	-10.1%	
COc1ccc(NC(=O)N2CC[C@@]3(CCCN(C(=O)c4c(C)noc4C)C3)C2)cc1	18.1%	
OCCN1CCN(c2nc(N3CCCCC3)nc(N3CCCCC3)n2)CC1	-15%	
Cc1ccc(SCc2cc(=O)[nH]c(/N=C(\N)Nc3ccc(C)c(C)c3)n2)cc1	43.6%	
O=C(c1cccc(F)c1)N1CCC2(CCCN(Cc3ccncc3)C2)CC1		7.94 µM (active)

Compound	activity, negative = inhibition	AC50
Cc1ccccc1CS(=O)(=O)CCC(=O)NCCCN1CCN(c2ccccc2F)CC1		3.55 µM (active)
O=C(c1ccc2nc3ccc(Cl)cc3c(=O)n2c1)N1CCOCC1	-14.8%	
COc1ccc2c(c1OC)C(=O)N(C(C)C(=O)O)C2=O (centres undefined)	25.2%	
COc1ccccc1CN1CCC2(CC1)CCN(C(=O)c1cccn1C)CC2		3.98 µM (active)
O=C(O)[C@@H]1CCCN1Cc1cc2ccccc2c2ccccc12	10.3% [at 11.4 µM]	
CC(C)CNC(=S)N1CCN(C)CC1	0.99%	
CN(C)Cc1ccccc1-c1nc(N(C)C)c2ccccc2n1		2.51 µM (active)
Nc1nc(N)nc(CC(=O)O)n1	-1.79% [at 11.4 µM]	
Cc1cc(Nc2ccccc2)nc(N)n1		11.2 µM (active)
O=C(c1csnn1)N1CCC2(CCCN(Cc3ccccc3)C2)CC1		1.26 µM (active)
Cc1cc(O)c(/C=N/Nc2cccc(Cl)c2)c(=O)o1		0.158 µM (active)
O=[N+]([O-])c1cccc(-c2nc(-c3ccncc3)no2)c1	-23.6%	
CCCN(CCc1ccccc1)[C@H]1CCc2c(O)cccc2C1		0.501 µM (active)
CC(C)[C@@H](OCc1ccccc1)[C@H](C)/C=N\O[C@@H](C)c1cn([C@H](CO)Cc2ccccc2)nn1	-24.2% [at 11.4 µM] and -19.2% [at 11.4 µM]	
COc1ccccc1N1CCN(c2nc3c(C)cccn3c(=O)c2C=O)CC1	12.4%	
Cc1ccc(C)c(CN2C(=O)C3CCCN3c3ccc(S(=O)(=O)N4CCOCC4)cc32)c1 (centres undefined)	-30%	
c1ccc(-c2n[nH]c(-c3ccccc3)c2-c2nc3ccccc3[nH]2)cc1	-22.8%	
Cc1ccccc1NC(=O)CSc1nc(N2CCCCC2)nc(N2CCCCC2)n1	14.4%	
CCOc1cc(/C=N/n2cnnc2)c(Br)cc1O	0.114%	
COc1cccc(Cn2c(=O)cnc3cnc(N(C)C)nc32)c1	-9.22%	
